Measurements as given in article PMC4336329 (PLoS ONE, 2015).
About 14,000 (4.5%) of roughly 310,000 compounds showed an effect of 50% or more. Effects have a minus sign here. The full list was thinned out, with strong results kept by preference.

molecular target: human ether-à-go-go-related gene (hERG) potassium channel (human, UniProt Q12809); assay: primary screen, population patch clamp on CHO cells stably expressing hERG; higher = less effect of the substance
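Further: peak tail current of the secondary pulse compared with the same well before compound.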

human ether-à-go-go-related gene (hERG) potassium channel, sequence (Q12809 whole entry, looked up): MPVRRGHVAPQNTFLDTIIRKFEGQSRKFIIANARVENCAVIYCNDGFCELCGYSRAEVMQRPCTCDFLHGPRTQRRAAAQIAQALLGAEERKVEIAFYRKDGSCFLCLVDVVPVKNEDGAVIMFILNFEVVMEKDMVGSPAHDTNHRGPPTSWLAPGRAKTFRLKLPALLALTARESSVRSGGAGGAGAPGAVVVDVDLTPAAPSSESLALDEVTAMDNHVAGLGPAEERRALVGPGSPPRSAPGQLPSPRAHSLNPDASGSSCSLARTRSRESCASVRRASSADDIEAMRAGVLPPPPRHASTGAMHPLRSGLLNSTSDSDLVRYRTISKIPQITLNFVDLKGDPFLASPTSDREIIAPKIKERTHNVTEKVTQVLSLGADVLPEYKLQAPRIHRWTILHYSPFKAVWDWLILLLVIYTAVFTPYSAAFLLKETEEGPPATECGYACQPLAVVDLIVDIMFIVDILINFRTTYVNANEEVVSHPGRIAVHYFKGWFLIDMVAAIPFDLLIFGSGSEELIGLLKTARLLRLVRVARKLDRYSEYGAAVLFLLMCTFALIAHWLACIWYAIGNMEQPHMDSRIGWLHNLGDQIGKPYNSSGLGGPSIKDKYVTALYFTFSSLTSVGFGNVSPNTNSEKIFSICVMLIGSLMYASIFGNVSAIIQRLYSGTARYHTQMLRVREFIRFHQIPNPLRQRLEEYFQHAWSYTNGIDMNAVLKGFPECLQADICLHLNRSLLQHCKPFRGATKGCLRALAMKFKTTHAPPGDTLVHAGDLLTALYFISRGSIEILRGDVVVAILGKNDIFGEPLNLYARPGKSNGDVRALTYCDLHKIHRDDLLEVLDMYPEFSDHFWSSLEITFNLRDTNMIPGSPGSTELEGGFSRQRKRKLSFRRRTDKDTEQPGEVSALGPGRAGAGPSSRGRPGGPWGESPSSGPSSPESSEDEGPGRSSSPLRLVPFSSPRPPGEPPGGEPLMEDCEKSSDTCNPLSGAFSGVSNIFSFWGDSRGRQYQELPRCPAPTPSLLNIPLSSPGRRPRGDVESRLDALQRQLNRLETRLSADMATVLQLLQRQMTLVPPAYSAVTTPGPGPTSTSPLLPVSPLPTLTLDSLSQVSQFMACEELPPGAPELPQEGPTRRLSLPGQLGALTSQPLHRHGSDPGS

| Structure (SMILES) | hERG current change (%, negative = inhibition) at 10uM [%] |
| --- | --- |
| O=C(NC1CCN(Cc2ccccc2)CC1)c1cccc(S(=O)(=O)Nc2cc(C(F)(F)F)ccc2Cl)c1 | -48.8 |
| Nc1ncc([N+](=O)[O-])cc1S(=O)(=O)c1ccccc1 | 8.32 |
| CN1CCN(Cc2nnc3n2-c2ccc(Cl)cc2C(c2ccccc2)=NC3)CC1.O=CO | -64.7 |
| COc1ccc(C(=O)c2c[nH]c(C(=O)NCc3cccnc3)c2)cc1 | -12.7 |
| CCCNc1nc2c(c(=O)n(C)c(=O)n2C)n1Cc1ccc(F)cc1 | -12.8 |
| O=C(O)CC(NC(=O)OCc1ccccc1)c1ccc(Br)cc1 (stereo not shown) | 20.2 |
| O=C(/C=C/c1cn(CC(O)CN2CCCCCC2)c2ccccc12)c1cccs1 (stereo not shown) | -75.2 |
| O=C(CNC(=O)c1ccc(OC(F)F)cc1)NCc1ccccn1 | -70.9 |
| COc1ccc(CCNC(=O)/C(C#N)=C/c2ccc(OCC(=O)NCC3CCCO3)cc2)cc1OC (stereo not shown) | 11.7 |
| COCCN1CN=C(Nc2nc3ccccc3o2)NC1 | 13.5 |
| CCC(C)[C@H](NC(=O)N1CCn2c1nc1ccccc12)C(=O)NCCc1ccccc1 (stereo partly shown) | -2.42 |
| Cc1cccc(OCCNc2ccc([N+](=O)[O-])cn2)c1 | -21.3 |
| Cc1cc(C)nc(/N=C(\N)N2CCCCCC2)n1 | -3.86 |
| Cc1c(C(=O)Nc2c(F)cccc2F)sc2ncnc(N3CCN(c4ccccc4)CC3)c12 | -12.2 |
| Cc1ccc2cc3cc(C(=O)NCCC(C)C)oc3nc2c1 | 8.43 |
| CCOc1ccc(C(=O)NC2CC3CCCC(C2)N3CC(C)C)cc1 (stereo not shown) | -41.1 |
| Cc1ccc2nc(NCC(=O)O)nc(-c3ccccc3)c2c1 | 4.48 |
| O=C(C1CCN(c2ncnc3c2sc2cccc(F)c23)CC1)N1CCCC1 | -19.7 |
| CN1CCN(c2ccc(-c3cccc(NC(=O)COc4ccc(Cl)cc4)c3)nn2)CC1 | -50.7 |
| CC(C)CC1c2[nH]c3ccccc3c2CCN1C(=O)c1cnccn1 (stereo not shown) | 3.61 |
| Cc1c(NC(=O)CSc2nccn2C)c(=O)n(-c2ccccc2)n1C | 10.9 |
| N#CCN1C(=O)NC2(CCCc3sccc32)C1=O (stereo not shown) | 11.1 |

| Structure (SMILES) | hERG current change (%, negative = inhibition) at 10uM [%] |
| --- | --- |
| O=C(CSc1ccc2nnc(-c3ccccc3)n2n1)N1CCCCC1 | -59.7 |
| O=c1c2ccccc2nc(-c2ccccc2)n1CCCn1ccnc1 | -31.9 |
| CCCCNC(=O)c1ccc2c(c1)ncn2C1CCCC1 | -16.7 |
| CCCOc1ccc(C(=O)Nc2ccc3c(c2)OCO3)cc1 | 16.1 |
| COc1ccccc1N(Cc1ccccc1)S(=O)(=O)c1cccc(C(=O)NC2CC(C)(C)NC(C)(C)C2)c1 | -73.4 |
| COc1ccc(NC(=O)CN(c2ccc(OC)c(Cl)c2)S(=O)(=O)c2ccccc2)c(OC)c1 | 8.77 |
| O=C(c1ccc2nc[nH]c2c1)N1CCN(S(=O)(=O)c2cccc(F)c2)CC1 | 12 |
| CCN1CCN(C(=S)Nc2sc(C)c(-c3ccccc3)c2C(=O)OC)CC1 | 15.3 |
| O=C(NC(=S)NCCCN1CCOCC1)c1ccc([N+](=O)[O-])cc1 | -33.4 |
| O=C(Oc1cccc([N+](=O)[O-])c1)C1CCN(C(=O)c2ccc(F)cc2)CC1 | -41 |
| Cc1cc(C)cc(C(=O)N(CCc2ccccc2)C2=CC3CCC(C2)N3C)c1.Cl (stereo not shown) | -60.7 |
| O=C(O)c1ccc(/C=N/N2CCN(c3ccccc3)CC2)cc1 | 7.59 |
| OCCOCCn1c(C(CO)Nc2nc(-c3cccc(Br)c3)cs2)nc2ccccc21 (stereo not shown) | -12.5 |
| CCN1CCN(C(=O)C2CCN(S(=O)(=O)c3ccc4c(c3)NC(=O)C(C)S4)CC2)CC1 (stereo not shown) | 14.1 |
| CCCCc1ccc(NC(=O)CSc2nc(=O)n(CCN3CCOCC3)c3c2CCC3)cc1 | -66.5 |
| Cc1ccc(S(=O)(=O)c2nc(S(C)(=O)=O)sc2N2CCC3(CC2)OCCO3)cc1 | -34.3 |
| COc1cc(OC)c(-c2nc3cnccc3n2C)cc1OC | 6.5 |
| Cc1ccc(NC(=S)N(CCCN2CCN(C)CC2)Cc2cccs2)cc1C | -57 |
| CCN1C(C(=O)c2ccccc2)=C(Nc2ccccc2C)c2ccccc2S1(=O)=O | -4.84 |
| COc1ccc(-c2csc(CCn3nc(C)cc3C)n2)cc1 | 4.1 |
| CCC(=O)N1CCN(c2ccccc2NC(=O)c2ccc([N+](=O)[O-])o2)CC1 | -69 |
| Cc1ccc(N2OC3C(=O)NC(=O)C3C2c2ccco2)cc1 (stereo not shown) | 7.89 |

| Structure (SMILES) | hERG current change (%, negative = inhibition) at 10uM [%] |
| --- | --- |
| Cc1ccc2[nH]c(SCC(=O)N3CCOCC3)nc2c1C | 8.6 |
| Cc1ccc(CS(=O)(=O)Cc2ccc(C(=O)NCCCN3CCOCC3)o2)cc1 | 6.75 |
| Cc1ccsc1C(=O)C1CCCN(Cc2cnc(N3CCCC3)s2)C1 (stereo not shown) | -15.3 |
| COc1cc(C2NC(=O)NC(C)=C2C(=O)OCC2CCCO2)cc(OC)c1OC (stereo not shown) | 18.8 |
| O=C(COC(=O)c1ccccc1N1C(=O)C2C3CCC(C3)C2C1=O)c1ccccc1 (stereo not shown) | 1.28 |
| CCSc1nnc(COc2ccccc2)n1CC | 6.43 |
| Cc1ccc(-c2csc(NC(=S)NC(=O)c3cc4ccccc4o3)n2)cc1 | 7.09 |
| Cc1c(CN(C)C)c2c(n1Cc1ccccc1)C(=O)c1ccc(Br)cc1-2.Cl | -74.5 |
| CN(C)S(=O)(=O)c1ccc(C(=O)OCC(=O)NCc2ccco2)cc1 | 11.6 |
| Nc1nnc(SCC(=O)NC2CCCCC2)n1-c1ccccc1 | 6.78 |
| COc1ccccc1N1CCN(C(=O)c2ccc(S(=O)(=O)N3CCCCC3)cc2)CC1 | -10.2 |
| CCN(CC)C(=O)COc1ccc(/C(C)=N/NC(=O)c2ccccc2Br)cc1 | 8.89 |
| Cc1nn(Cc2ccccc2)c(C)c1NC(=O)CCC(=O)O | 2.81 |
| COc1ccc(S(=O)(=O)n2c(CCN3CCOCC3)nc3ccccc32)cc1 | -59.2 |
| Cc1ccc(N2CCN(CCc3ccccc3)CC2)cc1 | -36.2 |
| COc1ccc(-c2c(C)n([O-])c3c([n+]2=O)CCCC3)c(OC)c1 | 6.26 |
| COc1ccccc1N1CCN(CC(O)COCCOc2ccc(Br)cc2)CC1.Cl (stereo not shown) | -58.8 |
| CC(=O)OC/C=C(\C)CCC=C(C)C | -0.25 |
| Cc1c(C)c2c(OCC(=O)NCC(=O)NCC(=O)O)cc3c(c2oc1=O)CCC(C)(C)O3 | 15.2 |
| Cc1ccc(CN2CCC(c3nc4ccc(Cl)cc4[nH]3)CC2)cc1 | -83 |
| COc1cc(/C=N\Nc2nc3ccccc3[nH]2)cc(OC)c1OC | -19.8 |
| O=C(NCCN1CCOCC1)C1CCN(c2ncnc3c2sc2cccc(F)c23)CC1 | -25.6 |

| Structure (SMILES) | hERG current change (%, negative = inhibition) at 10uM [%] |
| --- | --- |
| CC(CCc1ccccc1)NC(=O)CN1CCN(c2ccccc2)CC1 (stereo not shown) | -55.8 |
| CCn1c(SCC(=O)c2c[nH]c3ccccc23)nc2cc(S(=O)(=O)N3CCOCC3)ccc21 | 9.49 |
| Cc1ccc(C)c(OCC(O)CN2CCC(C)CC2)c1C (stereo not shown) | -33.6 |
| CCOC(=O)c1c(NC(=O)C2CCCCC2)sc2c1CCN(C(C)C)C2.Cl | -81.6 |
| COc1ccc(-c2oc3ncnc(N)c3c2-c2ccccc2)cc1 | 6.52 |
| COCCn1c(SCc2nc3ccccc3c(=O)[nH]2)nnc1-c1ccncc1 | -4.64 |
| COc1ccc(N2CCN(C(=O)CCNC(=O)c3ccc(Br)cc3)CC2)cc1 | -20.2 |
| CCn1c(SCC(=O)Nc2ccc(OC)cc2)nc2nc3c(cc2c1=O)CCCC3 | -62.6 |
| COc1ccc(OC)c(NC(=O)COC(=O)CN2C(=O)NC3(CCCC3)C2=O)c1 | 7.58 |
| CC(C)Sc1nnc(-c2c[nH]c3ccccc23)n1C | 1.3 |
| CCN(CC(=O)Nc1c(F)cccc1F)C(=O)Cc1c(C)nc2ccccc2c1C | -55.1 |
| COc1ccccc1C(CNC(=O)C(C)(C)Oc1ccc(Cl)cc1)N1CCCC1 (stereo not shown) | -45.1 |
| O=[N+]([O-])c1ccc(Nc2ccccn2)c([N+](=O)[O-])c1 | -4.46 |
| O=C1Nc2ccc(S(=O)(=O)NCc3ccco3)c3cccc1c23 | -16.2 |
| Cn1c(=O)cc(OCC(=O)NCCCN2CCN(c3ccccc3F)CC2)c2ccccc21 | -45.4 |
| COc1ccc(NS(=O)(=O)c2cc(C)ccc2OC)cc1OC | 10.5 |
| CCC1=NN(C(=O)Cc2ccc(OC)cc2)C(O)(C(F)(F)F)C1 (stereo not shown) | -6.51 |
| CC(C)NC(=O)CN1CCC(c2nc3ccccc3[nH]2)CC1 | -8.64 |
| CC1(C(=O)N2CCOCC2)CCCCC1 | 11.6 |
| COc1ccc(S(=O)(=O)N2CCN(C(=O)c3ccc([N+](=O)[O-])o3)CC2)cc1 | -51.3 |
| O=C(Oc1ccnc2cc(Cl)ccc12)N1CCOCC1 | -1.74 |
| CC1CCN(C2(O)C(=O)Nc3ccc(Br)cc32)CC1 (stereo not shown) | 19.4 |
